Sampled rows, rich in hits. Any-hit rate of the full collection: about 12%.
BAZ2B block = BAZ2B (human) inhibition | AlphaScreen BAZ2B-H3K14Ac peptide displacement | Potency, µM (highest dose often 114 µM), without a hit: top-dose activity change, negative = inhibition, hits mostly inhibitors | 360,000 compounds, 4.4% hits | AID 504333 | Q9UIF8; note: % is set by controls: 0 for no effect and ±100 for the full control effect; nearly all actives have a fitted effect of over 60% in size
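AlphaScreen displacement: compounds (up to 110uM) incubated 30 min at room temperature with a preformed 50 nM BAZ2B/50 nM biotinylated H3K14Ac peptide complex in PBS pH 7.4 with Tween-20. Donor and acceptor beads at 10 ug/mL final added, 20 min light-protected before reading.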
G9a block = G9a (human) methyltransferase inhibition; G9a H3K9 monomethylation, AlphaScreen, 2 h; Potency, µM (doses to about 102 µM), inactives show at the highest dose activity, negative = inhibition, hits mostly inhibitors; 350,000 compounds, 8.8% hits; note: % is set by controls: 0 for no effect and ±100 for the full control effect; nearly all actives have a fitted effect of over 75% in size
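Step 1: enzyme (final 20 nM) with compound, 15 min RT. Step 2: substrate peptide 500 nM and SAM 20 uM, 2 h RT. Step 3: anti-H3K9me1 antibody and AlphaScreen beads, 10 min, then plate read.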
HP1b chromo inh = HP1-beta chromodomain-methylated histone interaction inhibition | AlphaScreen HP1-beta / biotin-H3K9me3 peptide binding | Potency, µM (titrated, usually from 114 µM), inactives show at the top dose activity change, negative = inhibition, hits mostly inhibitors | AID 540317 | 390,000 compounds, 0.56% hits | P83916; note: nearly all actives have a fitted effect of over 70% in size
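Compound inhibition of the preformed complex between 50 nM HP1-beta and 50 nM biotinylated H3K9me3 peptide was read by AlphaScreen. Buffer was PBS pH 7.4 with 0.01% Tween-20. Incubations ran 30 min at room temperature, with 10 ug/mL donor/acceptor beads.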
Sfp PPTase inh = Sfp phosphopantetheinyl transferase inhibition; Biochemical Sfp PPTase activity, qHTS; 310,000 compounds, 3.5% hits; Q9F4F7; Potency, µM, without a hit: largest response in the series, negative = inhibition, most hits filed as inhibitors;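 note: the enzyme is Sfp with the accession as filed and its product quenches rhodamine fluorescence; 0% = enzyme reaction without inhibitor and -100% = no enzyme wells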
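Fluorescence-quenching assay: 15 nM Sfp-PPTase preincubated 15 min at room temperature with compound, then 5 uM rhodamine-CoA and 12.5 uM BHQ-2-labelled YbbR peptide added. Fluorescence (ex 525/em 598 nm) read at start and after 30 min; difference gives rate.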
JMJD2A Tudor inh = inhibitors of human JMJD2A Tudor domain; O75164; AlphaScreen JMJD2A-Tudor / H3K4me3 peptide binding; Potency, µM (series often up to 114 µM), for the others: at the highest dose activity change, negative = inhibition, actives largely listed as inhibitors; AID 504339; 390,000 compounds, 4.4% hits; note: % is set by controls: 0 for no effect and ±100 for the full control effect; nearly all actives have a fitted effect of over 50% in size
Numbers without * were called inactive; ? = inconclusive; . = not tested or not shown; ! = not active in a repeat; [ ] = remark or other dose. Calls come from the whole dose curve; as a rule, active = well fitted curve in the direction sought with a large enough effect; inconclusive = small, poorly fitted or top-dose-only effect, or another doubt; inactive = no such curve, though single readings can be large; an effect the other way counts as inactive or inconclusive. Potency is the fitted concentration of half-maximal effect.

SMILES	BAZ2B block	G9a block	HP1b chromo inh	Sfp PPTase inh	JMJD2A Tudor inh
Nc1c(C(=O)Nc2ccc(Cl)cc2)sc2nc3c(cc12)N1CCC3CC1	-2%	-46%[59 µM]	42%	.	-2%
COC(=O)[C@@]1(Cc2ccccc2)[C@H]2c3cc(C(=O)N(C)C)n(C)c3C[C@H]2CN1C(=O)c1ccccc1	.	.	.	12%	.
COC(=O)c1ccc(NC(=O)NC(=O)Oc2ccccc2)cc1	-2%	-12%[12.7 µM]	35%	.	-14%
Clc1ccc(CNCCc2ccc3c(c2)OCO3)cc1	45µM*	79µM*	-2%	?	25µM*
CN(C)C(=O)OCc1n(C)cc[n+]1C	9%	2%[59 µM]	20%	-5%	-10%
Clc1cccc(CNCCc2ccc3c(c2)OCO3)c1	79µM*	45µM*	?	0%	28µM*
C[C@@H]1O[C@@H](O[C@H]2CC[C@@H](O[C@H]3[C@H](O)C[C@H](c4ccc5c(c4O)C(=O)C4=C(C5=O)[C@@]5(O)C(=O)C[C@](C)(O[C@H]6CC[C@H](O[C@H]7C=CC(=O)[C@H](C)O7)[C@H](C)O6)C[C@@]5(O)C=C4)O[C@@H]3C)O[C@H]2C)C=CC1=O	.	.	.	5µM*	.
O=C1NC(=S)N(Cc2ccco2)C(=O)/C1=C\c1cccs1	.	3.2µM*	.	20µM*	.
CP(=O)(Nc1ccc(Cl)cc1)c1nc2c(s1)CCCC2 (stereo not drawn)	-19%	40µM*	33%	3%	-14%
CN(C[C@H](Cc1ccccc1)N(C[C@H](Cc1ccccc1)N(CC1(c2ccccc2)CC1)N=O)N=O)N=O	?	-6%[59 µM]	16%	1%	-27%
Cn1c(O)c(/C=C2\N=c3ccccc3=C2CCNC(=S)NC2CC2)c(=O)n(C)c1=O	?	-116%[59 µM]	11%	32µM*	-13%
c1cncc(CNCCc2ccc3c(c2)OCO3)c1	-13%	.	46%	-2%	0%
O=C(Nc1nn[nH]n1)c1cccc([N+](=O)[O-])c1	79µM*	25µM*	20%	-27%	22µM*
O=C1N=NC2=C1c1c3ccccc3c(O)n1CC2	-4%	17%	?	15%	-15%
Cc1[nH]c2ccc(OC(F)(F)F)cc2c1CCNCc1cccc([N+](=O)[O-])c1	50µM*	50µM*	?	-17%	7.1µM*
CCC(=NCc1ccc2c(c1)OCO2)c1c(O)n(C)c(=O)n(C)c1=O	4%	?	46%	9%	-6%[57.1 µM]
CC1CCCN(CC(=O)c2ccc(Cl)c(Cl)c2)C1 (stereo not drawn)	?	25µM*	65%	-5%	-6%
Cn1c(O)c(C(c2ccncc2)c2c(O)n(C)c(=S)n(C)c2=O)c(=O)n(C)c1=S	-3%	?	26%	14%	-36%
COc1cccc(N2C(=O)NC(=O)/C(=C/c3ccc4c(c3)Cc3ccccc3-4)C2=O)c1	45µM*	7.1µM*	43%	56µM*	56µM*
CN1C(CC(=O)c2ccccc2)CCCC1CC(O)c1ccccc1 (stereo not drawn)	0%	-2%[2.33 µM]	81%	7%	-14%
CC1(C)C(C(Cl)Cl)C2(Cl)C(Cl)C(Cl)C1(Cl)C2(Cl)Cl (stereo not drawn)	.	.	.	-4%	.
COc1cc(/C=C2/C(=O)NC(=O)N(c3ccccc3)C2=O)ccc1O	-1%	35µM*	34%	8.9µM*	-11%
O=[N+]([O-])/C=C/c1c(Cl)cccc1Cl	.	.	3%	.	40µM*
CC[n+]1c(/C=C/C=C/c2ccc(N(C)C)cc2)sc2ccccc21	35µM*	40µM*	?	?	50µM*
Cc1nc(N)sc1CCN	.	35%[59 µM]	.	0%	.
SMILES	BAZ2B block	G9a block	HP1b chromo inh	Sfp PPTase inh	JMJD2A Tudor inh
CCC1(C)CC(C(N)=S)CCO1 (stereo not drawn)	?	-138%[12.7 µM]	?	4.5µM*	56µM*
O=C(c1ccc2nc(-c3ccco3)c(-c3ccco3)nc2c1)N1CCC2(CC1)OCCO2	56µM*	?	-10%	8.9µM*	89µM*
C[C@@H]1O[C@H](C[N+](C)(C)C)C[C@H]1O	.	16µM*!	.	.	.
CSC(=Nc1ccccc1)c1c(O)n(C)c(=O)n(C)c1=O	8%	?	46%	56µM*	-26%
Cc1ccc(N2C(=O)NC(=O)C3(Cc4ccccc4N4CCCC43)C2=O)cc1 (stereo not drawn)	-2%	8.9µM*	33%	?	-27%
Clc1cncc(N2CCNCC2)n1	.	19%[59 µM]	.	-10%	.
COc1ccccc1[N+](=O)[O-]	-4%	11%[0.501 µM]	23%	.	-11%
CCOP(=S)(OCC)Oc1ccc2c(C)c(Cl)c(=O)oc2c1	.	51%[59 µM]	169%	8%	132%
CCC(CO)NC(=O)[C@@H]1C=C2c3cccc4[nH]cc(c34)C[C@H]2N(C)C1 (stereo partly drawn)	.	33%[12.7 µM]	.	.	.
COCCN(C(=O)CCl)c1c(C)cccc1C	.	.	.	20%	.
COC1=CC(=O)OC(CCc2ccc3c(c2)OCO3)C1 (stereo not drawn)	.	.	7%	.	-18%
CN(CC(=O)Nc1ccc(N2CCOCC2)cc1)CC(=O)Nc1cccc(C#N)c1	?	?	-4%	-1%	-29%
CCc1ccc(NC(=O)c2ccc(F)c(S(=O)(=O)N3CCC4(CC3)OCCO4)c2)cc1	-1%	6%[59 µM]	45%	.	-13%
O[C@@H]1CCCC[C@@H]1N1CCC(c2ccccc2)CC1	.	22%[59 µM]	.	13%	.
C=CCSc1nc2c(c(-c3ccsc3)c1C#N)CN(C)CC2	-36%	16µM*	-3%	-14%	-32%
C#CCOS(=O)OC1CCCCC1Oc1ccc(C(C)(C)C)cc1 (stereo not drawn)	.	.	.	4%	.
O=C(N/N=C/c1c(O)n(Cc2ccc(F)cc2)c(=O)[nH]c1=O)c1ccccc1O	?	45µM*	30%	-1%	?
COc1cc2c(cc1O)[C@H]1Cc3ccc(OC)c(O)c3CN1CC2	.	2%[21.5 µM]	.	9%	.
CC(=O)OCC(=O)[C@@H]1CC[C@H]2[C@H]3CC[C@H]4C[C@@H](O)CC[C@]4(C)[C@@H]3C(=O)C[C@@]12C	.	2%[5.15 µM]	.	?	.
Cc1cc(/C=C2\C(=O)NC(=O)N(c3ccc(Br)cc3)C2=O)c(C)n1C	29%	?	22%	-2%	-8%
CCOC(=O)c1cc(CC)sc1/N=C/c1c(O)[nH]c(=S)[nH]c1=O	-15%	?	-3%	8.9µM*	-23%
COc1ccc(C2C=C(c3ccccc3)Nc3nc(NC(=O)/C=C/c4ccccc4Cl)nn32)cc1 (stereo not drawn)	-28%	?	46%	.	-6%
C=C(C)C(=O)CP(=O)(OCC)OCC	.	.	.	-4%	.
O=c1c2ccccc2nc2n1CCS2(=O)=O	-15%	?	60%	0%	-17%
COc1ccc(-n2c(/C=C/c3ccc(O)c(OC)c3)nc3ccccc3c2=O)cc1	-13%	.	78%	1%	-6%
